The values that follow come from ChEMBL document CHEMBL3988442, “University of Dundee, Small-Polar-MMV Screening Library” (2021).

For some assays here: Potency and affinity values are given separately.

Parameters in all cases: scale not given: direction of the effect not stated beside the values
The target of assay [1] is Protein translocase subunit SecA (Escherichia coli (strain K12)) (UniProt P10408). Kind of assay: Assay to Identify E. coli SecA ATPase Inhibitors. The class given is functional. Conditions: 30 µM.
For assay [2], the target named is T1, Ubiquitin-activating enzyme e1, putative (Leishmania donovani (strain BPK282A1)) (UniProt E9BSI1).
T1 sequence (whole entry): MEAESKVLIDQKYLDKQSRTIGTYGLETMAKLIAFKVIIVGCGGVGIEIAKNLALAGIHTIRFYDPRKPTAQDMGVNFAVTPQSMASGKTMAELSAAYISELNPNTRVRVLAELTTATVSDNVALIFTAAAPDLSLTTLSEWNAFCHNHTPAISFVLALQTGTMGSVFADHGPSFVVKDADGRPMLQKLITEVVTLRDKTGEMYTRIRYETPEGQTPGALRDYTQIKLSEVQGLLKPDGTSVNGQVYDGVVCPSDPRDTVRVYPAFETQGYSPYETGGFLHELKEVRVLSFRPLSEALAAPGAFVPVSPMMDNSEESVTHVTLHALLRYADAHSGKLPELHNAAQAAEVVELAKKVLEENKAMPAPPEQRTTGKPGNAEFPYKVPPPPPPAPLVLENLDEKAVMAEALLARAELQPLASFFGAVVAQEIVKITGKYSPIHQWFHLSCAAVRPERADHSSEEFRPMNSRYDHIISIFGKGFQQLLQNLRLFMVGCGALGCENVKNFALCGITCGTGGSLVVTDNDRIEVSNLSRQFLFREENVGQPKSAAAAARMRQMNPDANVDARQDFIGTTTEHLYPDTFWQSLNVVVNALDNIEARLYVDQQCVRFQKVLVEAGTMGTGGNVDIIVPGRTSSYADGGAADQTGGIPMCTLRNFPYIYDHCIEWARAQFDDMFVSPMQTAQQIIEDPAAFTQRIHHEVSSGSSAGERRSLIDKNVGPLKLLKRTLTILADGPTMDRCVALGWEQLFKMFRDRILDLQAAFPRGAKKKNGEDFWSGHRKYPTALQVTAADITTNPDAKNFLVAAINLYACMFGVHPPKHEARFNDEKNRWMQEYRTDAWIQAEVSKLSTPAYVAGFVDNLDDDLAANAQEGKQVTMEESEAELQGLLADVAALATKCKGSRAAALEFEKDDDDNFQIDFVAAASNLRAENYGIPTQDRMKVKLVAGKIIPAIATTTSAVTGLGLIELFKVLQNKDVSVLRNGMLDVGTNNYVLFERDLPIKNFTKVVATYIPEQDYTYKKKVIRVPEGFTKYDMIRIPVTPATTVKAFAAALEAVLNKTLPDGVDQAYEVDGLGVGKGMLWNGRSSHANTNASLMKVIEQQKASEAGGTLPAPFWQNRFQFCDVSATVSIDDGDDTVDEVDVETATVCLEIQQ
Kind of assay: Leishmania donovani Ubiquitin Activating Enzyme (LdE1). The assay is classed as functional. The conditions noted are these: 30 µM.

Assay [3] addresses AMP-activated protein kinase, AMPK (Homo sapiens) (UniProt P54646+O43741+P54619+Q9UGJ0+Q9Y478+Q13131+Q9UGI9). Kind of assay: AMP-dependent Kinase enzyme assay. An in vitro enzyme assay that detects ADP turnover that is directly proportional to AMPK activity. This uses naive AMPK that is activated during the assay with MK-8722. The assay is classed as functional. The conditions noted are these: 30 µM.

Assay [4] concerns the target Sialic acid-binding Ig-like lectin 9 (Homo sapiens) (UniProt Q9Y336). Kind of assay: Hs-Siglec9 ALPHAscreen SOP 20170721. Conditions: 10 µM. (Bead proximity is the source of the signal in Alpha formats.)
The test system of a further assay is Trypanosoma cruzi. Kind of assay: Trypanosoma cruzi phosphomannomutase and mannose-1-phosphate guanylyltransferase assay. The conditions noted are these: 10 µM. The assay is classed as functional.
The target in assay [5] is T2, Arginase-2, mitochondrial (Homo sapiens) (UniProt P78540).
T2 sequence (whole entry): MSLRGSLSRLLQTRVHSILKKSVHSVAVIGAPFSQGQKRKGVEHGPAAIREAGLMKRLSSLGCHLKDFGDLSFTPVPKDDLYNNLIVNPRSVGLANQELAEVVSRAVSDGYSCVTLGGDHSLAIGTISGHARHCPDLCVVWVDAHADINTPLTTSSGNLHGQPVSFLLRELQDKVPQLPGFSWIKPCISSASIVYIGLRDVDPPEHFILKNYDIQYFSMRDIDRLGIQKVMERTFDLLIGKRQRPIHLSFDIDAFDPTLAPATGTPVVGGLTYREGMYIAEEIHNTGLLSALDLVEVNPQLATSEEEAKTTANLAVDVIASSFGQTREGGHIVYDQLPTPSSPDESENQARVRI
Kind of assay: in vitro enzyme assay to detect the production of urea directly proportional to the activity of Arginase II. Note: in the data most compounds retested in dose-response had high values. The class given is functional. Conditions: 33.3 µM.

In assay [6] the target is T3, Proteasome subunit beta (Trypanosoma cruzi) (UniProt O96673).
T3 sequence (whole entry): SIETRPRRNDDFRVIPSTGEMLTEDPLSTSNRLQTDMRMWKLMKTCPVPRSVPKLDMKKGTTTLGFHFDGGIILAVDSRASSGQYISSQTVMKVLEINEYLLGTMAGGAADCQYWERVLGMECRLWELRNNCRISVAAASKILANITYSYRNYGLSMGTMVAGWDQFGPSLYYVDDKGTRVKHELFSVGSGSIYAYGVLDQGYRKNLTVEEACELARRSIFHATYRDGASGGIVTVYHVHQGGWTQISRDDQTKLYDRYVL
Kind of assay: Trypanosoma cruzi proteasome chymotrypsin-like activity (TcProtChymo) assay. Note: in the data most compounds retested in dose-response had high values. The assay is classed as functional. Conditions: 9.37 µM.

For the next assay, the species on record is Homo sapiens. Kind of assay: To identify inhibition of the IFN signalling (Jak-Stat) pathway via expression of an eGFP reporter gene under the control of an IFN-stimulated response element (ISRE) containing MxA promoter. The assay is classed as functional. Conditions: 30 µM. Background: A reporter such as luciferase makes a cellular process visible.
Assay [7] has as its target T4, Tyrosyl-tRNA synthetase, putative (Trypanosoma cruzi (strain CL Brener)) (UniProt Q4DSP6).
T4 sequence (whole entry): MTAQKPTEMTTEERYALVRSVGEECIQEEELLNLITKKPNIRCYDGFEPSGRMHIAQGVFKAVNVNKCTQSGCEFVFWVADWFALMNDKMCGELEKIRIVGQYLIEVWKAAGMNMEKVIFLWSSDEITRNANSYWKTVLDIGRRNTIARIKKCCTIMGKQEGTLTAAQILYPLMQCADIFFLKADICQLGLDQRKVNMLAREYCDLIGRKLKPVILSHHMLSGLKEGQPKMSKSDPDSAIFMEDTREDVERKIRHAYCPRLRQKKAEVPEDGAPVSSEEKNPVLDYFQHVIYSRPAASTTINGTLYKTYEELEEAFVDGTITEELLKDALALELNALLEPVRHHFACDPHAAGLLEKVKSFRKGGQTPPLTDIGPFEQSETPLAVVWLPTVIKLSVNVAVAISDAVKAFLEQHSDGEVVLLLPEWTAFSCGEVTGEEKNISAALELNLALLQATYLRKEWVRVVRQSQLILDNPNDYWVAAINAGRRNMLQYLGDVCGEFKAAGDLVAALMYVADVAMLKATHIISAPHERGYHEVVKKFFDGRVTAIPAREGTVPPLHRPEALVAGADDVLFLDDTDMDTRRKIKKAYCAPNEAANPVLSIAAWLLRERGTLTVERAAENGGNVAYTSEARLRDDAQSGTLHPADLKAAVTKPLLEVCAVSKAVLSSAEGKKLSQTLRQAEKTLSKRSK
Kind of assay: Trypanosoma cruzi tyrosyl tRNA synthetase (TcYRS) _High Tyrosine SOP. Note: in the data most compounds retested in dose-response had high values. The assay is classed as functional. The conditions noted are these: 30 µM.

The target in assay [8] is T4, Tyrosyl-tRNA synthetase, putative (Trypanosoma cruzi (strain CL Brener)). Kind of assay: Trypanosoma cruzi tyrosyl tRNA synthetase (TcYRS) SOP. The conditions noted are these: 30 µM. The class given is functional.
Assay [9] concerns the target Chromo domain-containing protein 1 (Saccharomyces cerevisiae (strain ATCC 204508 / S288c) (Baker's yeast)) (UniProt P32657). Kind of assay: ScCHD-1 Enzyme Inhibition Assay. Note: in the data most compounds retested in dose-response had high values. The assay is classed as functional. The conditions noted are these: 30 µM.

Sequence of Protein translocase subunit SecA (Escherichia coli (strain K12)) (P10408 whole entry): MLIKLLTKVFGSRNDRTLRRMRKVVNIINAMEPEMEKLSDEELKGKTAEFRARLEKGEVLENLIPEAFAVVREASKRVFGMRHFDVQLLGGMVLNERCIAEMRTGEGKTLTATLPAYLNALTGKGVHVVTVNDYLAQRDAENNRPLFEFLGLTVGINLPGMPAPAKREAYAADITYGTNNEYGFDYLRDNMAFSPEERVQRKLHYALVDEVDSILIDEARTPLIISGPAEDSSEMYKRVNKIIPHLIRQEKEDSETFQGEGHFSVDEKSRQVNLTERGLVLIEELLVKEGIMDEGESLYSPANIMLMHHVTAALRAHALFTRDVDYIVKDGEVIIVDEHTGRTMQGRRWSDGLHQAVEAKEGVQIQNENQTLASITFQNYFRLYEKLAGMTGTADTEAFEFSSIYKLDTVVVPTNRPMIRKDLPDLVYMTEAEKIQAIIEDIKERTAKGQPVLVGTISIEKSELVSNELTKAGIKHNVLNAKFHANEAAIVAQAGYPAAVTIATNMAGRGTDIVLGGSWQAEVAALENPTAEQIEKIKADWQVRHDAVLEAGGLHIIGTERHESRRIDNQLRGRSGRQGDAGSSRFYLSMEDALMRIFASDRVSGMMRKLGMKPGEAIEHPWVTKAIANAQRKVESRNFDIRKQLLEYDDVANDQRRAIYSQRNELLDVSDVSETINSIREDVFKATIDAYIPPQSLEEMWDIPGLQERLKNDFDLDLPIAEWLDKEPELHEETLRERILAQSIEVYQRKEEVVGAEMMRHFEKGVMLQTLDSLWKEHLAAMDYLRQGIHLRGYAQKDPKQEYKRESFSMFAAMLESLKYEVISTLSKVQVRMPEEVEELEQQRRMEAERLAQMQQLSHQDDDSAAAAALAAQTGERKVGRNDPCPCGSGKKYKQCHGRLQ
Sequence of Sialic acid-binding Ig-like lectin 9 (Homo sapiens) (Q9Y336 whole entry): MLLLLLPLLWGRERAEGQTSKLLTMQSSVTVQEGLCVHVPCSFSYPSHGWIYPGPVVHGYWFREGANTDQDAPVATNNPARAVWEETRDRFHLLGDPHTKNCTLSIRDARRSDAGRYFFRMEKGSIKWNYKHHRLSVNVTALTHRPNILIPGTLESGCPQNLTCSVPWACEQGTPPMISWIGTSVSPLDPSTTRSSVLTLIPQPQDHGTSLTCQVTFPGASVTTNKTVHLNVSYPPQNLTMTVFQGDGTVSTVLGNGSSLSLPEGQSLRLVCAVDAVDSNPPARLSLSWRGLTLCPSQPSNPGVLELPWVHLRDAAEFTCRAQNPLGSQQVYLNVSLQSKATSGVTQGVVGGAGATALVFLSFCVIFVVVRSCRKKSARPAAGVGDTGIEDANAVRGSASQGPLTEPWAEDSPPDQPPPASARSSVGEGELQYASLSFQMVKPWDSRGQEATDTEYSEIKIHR
Sequence of Chromo domain-containing protein 1 (Saccharomyces cerevisiae (strain ATCC 204508 / S288c) (Baker's yeast)) (P32657 whole entry, the tested form may be a part): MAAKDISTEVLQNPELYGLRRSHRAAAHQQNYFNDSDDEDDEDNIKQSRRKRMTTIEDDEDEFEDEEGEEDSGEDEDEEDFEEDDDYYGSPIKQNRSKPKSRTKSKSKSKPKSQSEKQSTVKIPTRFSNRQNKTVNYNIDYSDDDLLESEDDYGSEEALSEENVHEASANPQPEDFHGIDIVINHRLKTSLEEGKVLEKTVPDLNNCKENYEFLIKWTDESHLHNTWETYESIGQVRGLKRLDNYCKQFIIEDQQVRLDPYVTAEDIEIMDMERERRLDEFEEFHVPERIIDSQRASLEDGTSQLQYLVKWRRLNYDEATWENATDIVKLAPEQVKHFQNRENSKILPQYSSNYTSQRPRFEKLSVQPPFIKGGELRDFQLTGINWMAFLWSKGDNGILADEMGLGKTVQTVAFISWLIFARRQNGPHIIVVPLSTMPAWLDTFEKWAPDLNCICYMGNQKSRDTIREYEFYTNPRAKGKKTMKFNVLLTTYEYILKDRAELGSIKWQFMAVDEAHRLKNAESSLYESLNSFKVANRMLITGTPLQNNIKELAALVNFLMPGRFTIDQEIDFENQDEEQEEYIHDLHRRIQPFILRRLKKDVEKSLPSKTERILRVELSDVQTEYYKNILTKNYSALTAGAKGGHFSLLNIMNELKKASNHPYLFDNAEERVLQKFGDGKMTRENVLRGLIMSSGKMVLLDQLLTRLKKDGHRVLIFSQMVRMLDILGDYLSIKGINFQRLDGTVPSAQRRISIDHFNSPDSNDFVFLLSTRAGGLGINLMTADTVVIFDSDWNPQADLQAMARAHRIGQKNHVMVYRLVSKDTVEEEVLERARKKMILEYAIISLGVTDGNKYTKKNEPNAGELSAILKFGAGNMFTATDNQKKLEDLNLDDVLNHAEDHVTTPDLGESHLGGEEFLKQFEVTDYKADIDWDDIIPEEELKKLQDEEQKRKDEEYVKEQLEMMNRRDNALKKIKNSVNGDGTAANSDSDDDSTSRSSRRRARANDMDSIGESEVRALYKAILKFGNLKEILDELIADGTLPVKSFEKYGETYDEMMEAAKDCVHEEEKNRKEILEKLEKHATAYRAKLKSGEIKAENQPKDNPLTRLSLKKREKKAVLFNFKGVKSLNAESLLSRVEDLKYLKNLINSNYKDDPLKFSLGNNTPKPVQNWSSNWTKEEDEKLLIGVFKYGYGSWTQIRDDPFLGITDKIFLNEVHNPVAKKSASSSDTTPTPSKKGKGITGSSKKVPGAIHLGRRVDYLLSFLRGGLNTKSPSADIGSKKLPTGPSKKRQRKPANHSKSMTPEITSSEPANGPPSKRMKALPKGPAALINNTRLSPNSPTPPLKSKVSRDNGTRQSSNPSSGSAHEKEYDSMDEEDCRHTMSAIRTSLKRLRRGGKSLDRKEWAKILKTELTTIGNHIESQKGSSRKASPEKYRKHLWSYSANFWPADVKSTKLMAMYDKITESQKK

Consider `c1cnn(Cc2nnc(C3CCN(C4CCOCC4)CC3)n2C2CC2)c1`, for which the Percent Effect in [1] is -7.04%; in [2] it was 13.3%; in assay [3] it was -7%; in assay [4] it was 24.9%; with Trypanosoma cruzi it was 3.99%; in [5], 5.73%. In addition, the Percent Effect in assay [6] worked out at 16.2%; in the assay listed under Homo sapiens it was 12.2%; in assay [7], 7.1%; in assay [8] it was 16.1%; in assay [9] it was 103%.

With `Fc1ccc(OCCCN2CCOC(Cn3cncn3)C2)cc1` (stereo not given), the Percent Effect in assay [1] was -1.31%; in assay [2], -3.8%; in assay [3] it was 6.98%; in assay [4] it was 5.51%; in the assay with Trypanosoma cruzi it was 3.79%; in assay [5], -3.23%. Moreover, the Percent Effect in [6] is 3.43%; in the assay listed under Homo sapiens, 2.48%; in assay [7], 0%; in [8], 2.53%; in assay [9], -15.5%.

Take `Cn1ncc2c1CCCC2NCc1cnc(-c2ccccc2)nc1` (stereo not given): the Percent Effect in [1] is -8.3%; in assay [2], 13.5%; in [3], -13.8%; in [4] it was 24.2%; in the assay with Trypanosoma cruzi, 4.62%; in assay [5], -7.21%. The Percent Effect in assay [6] was 1.44%; in the assay listed under Homo sapiens, 22.4%; in assay [7], 2.46%; in assay [8] it was 18.5%; in [9] it was -12.3%.

Regarding `CCCC(C)CN1CCC(n2cc(CCCO)nn2)CC1` (stereo not given), the Percent Effect in assay [1] is -3.6%; in assay [2] it was 4.17%; in assay [3], -2.5%; in assay [4] it was 0.0396%; with Trypanosoma cruzi, 1.46%; in assay [5], 1.32%. Moreover, the Percent Effect in [6] was 2.28%; in the assay listed under Homo sapiens it was -7.18%; in [7], 4.21%; in assay [8], 5.13%; in assay [9], 0.69%.

On to `Cc1cnn(CC2CCCCN2Cc2nc(-c3ccoc3)no2)c1` (stereo not given), for which the Percent Effect is -1.89% in assay [1]; 16.2% in assay [2]; -6.06% in assay [3]; 4.87% in assay [4]; 5.19% in the assay on Trypanosoma cruzi; -5.61% in assay [5]. The Percent Effect in assay [6] was 7.75%; in the assay filed under Homo sapiens it was 21.5%; in assay [7], 8.37%; in assay [8] it was 23.5%; in assay [9], -6.74%.

As to `O=C(O)c1coc(COc2cccc(F)c2)n1`, the Percent Effect in assay [1] is -5.01%; in assay [2], 16.2%; in assay [3], -4.57%; in assay [4], 33.9%; in the assay with Trypanosoma cruzi, 5.77%; in assay [5], 19.6%. The Percent Effect was 18.4% in assay [6]; -3.93% in the assay filed under Homo sapiens; 5.38% in [7]; 16.1% in assay [8]; -12.4% in assay [9].

As to `Cc1ccccc1C(=O)Nc1cnn(CC(=O)NC2CCCC2)c1`, the Percent Effect in assay [1] is -4.39%; in assay [2], 0%; in [3], -22.8%; in assay [4], 4.85%; in the assay with Trypanosoma cruzi it was 1.98%; in assay [5], 1.6%. Further, the Percent Effect in [6] is 20.5%; in the assay filed under Homo sapiens, 6.03%; in assay [7], 7.29%; in [8] it was 11.1%; in [9] it was -0.609%.

With `c1cnc(-c2cnc(N3CCSCC3)nc2C2CCCO2)cn1` (stereo not given), the Percent Effect in [1] was -4.61%; in assay [2], 6.76%; in assay [3], 9.87%; in assay [4], 3.27%; in the assay with Trypanosoma cruzi, -5.53%; in [5], -1.16%. Moreover, the Percent Effect in assay [6] was 9.98%; in the assay filed under Homo sapiens, 10.7%; in assay [7], 1.07%; in assay [8], 6.49%; in [9], -13.3%.

Consider `CCOCCn1c(=O)[nH]c2cc(C(=O)N(C)CCc3cn[nH]c3)ccc21`, for which the Percent Effect was determined as 0.265% in assay [1]; 16.2% in assay [2]; 4.85% in assay [3]; 14.1% in assay [4]; 5.6% with Trypanosoma cruzi; 22.4% in [5]. Also, the Percent Effect was 17.8% in [6]; 13% in the assay listed under Homo sapiens; 3.7% in [7]; 12.2% in assay [8]; -7.29% in assay [9].

Regarding `Cn1cc(C2CC(=O)NC23CCN(c2ncc(F)cn2)CC3)cn1` (stereo not given), the Percent Effect in assay [1] is 0.954%; in assay [2], 16%; in [3], 3.9%; in assay [4] it was 5.28%; with Trypanosoma cruzi it was -4.25%; in assay [5] it was -16.3%. For the same compound, the Percent Effect in [6] is 3.08%; in the assay filed under Homo sapiens, 16.6%; in assay [7] it was 1.04%; in assay [8], 17.5%; in assay [9], -4.13%.
